Data reported in PubChem BioAssay (EPA / NIEHS).
Results filed as inconclusive are left out. Active and inactive are the calls of the source. How the source made its calls, unless noted: active means hit-call score of the fitted dose curve at least 0.9, where 1 is the maximum; inconclusive means response in the unintended direction; inactive means score below 0.9.

Assays:
[1] = biological target: human CYP2D6, CYP2D6 (gene 1565) (UniProt P10635); assay: NVS_ADME_hCYP2D6: NovaScreen (NVS) CYP450-related Enzyme Activity (ADME) Assay for human CYP2D6 (AID 2283107)
Summary of the method: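 Biochemical fluorescence assay, insect-cell-derived enzyme. Read at 1 h; inhibition taken from loss of signal against acetonitrile. Screened at 10 uM in duplicate, with concentration series for actives.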

[2] = biological target: Cytochrome P450 2C19 (Homo sapiens) (UniProt P33261); assay: NVS_ADME_hCYP2C19: NovaScreen (NVS) CYP450-related Enzyme Activity (ADME) Assay for human CYP2C19 (AID 2283113);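 on AC50: potency for inhibition seen as loss of fluorescent signal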
Summary of the method: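 Biochemical CYP2C19 inhibition screen: insect-cell recombinant protein plus fluorescent substrate, 1 h, fluorescence intensity. Acetonitrile defined baseline activity. Single 10 uM concentration in duplicate, with concentration-response follow-up for actives.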

[3] = biological target: rat CYP2A2, Cyp2a2 (gene 24895) (UniProt P15149); assay: NVS_ADME_rCYP2A2: NovaScreen (NVS) CYP450-related Enzyme Activity (ADME) Assay for rat CYP2A2 (AID 2283116)
Summary of the method: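 Compounds first tested in duplicate at 10 uM, then in singleton concentration series up to 20 uM when over threshold. Activity of the recombinant enzyme read by fluorescence at 0.2 h, normalised to acetonitrile vehicle.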

[4] = test system: rat CYP2B1, gene 24300; assay: NVS_ADME_rCYP2B1: NovaScreen (NVS) CYP450-related Enzyme Activity (ADME) Assay for rat CYP2B1 (AID 2283117)
Summary of the method: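 Cell-free fluorescence enzyme assay, recombinant rat CYP2B1, 0.75 h after dosing. Single-concentration duplicates at 10 uM preceded concentration series (max 20 uM) for actives; acetonitrile as negative-control baseline.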

[5] = biological target: human CYP4F12, CYP4F12 (gene 66002) (UniProt Q9HCS2); assay: NVS_ADME_hCYP4F12: NovaScreen (NVS) CYP450-related Enzyme Activity (ADME) Assay for human CYP4F12 (AID 2283111)
Summary of the method: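 Recombinant enzyme with a fluorescent substrate, signal read at 0.5 h post-dose; activity loss analysed relative to acetonitrile. Compounds first run in duplicate at 10 uM, with follow-up concentration-response testing of actives.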

[6] = biological target: human AMP-activated Protein Kinase, alpha 1 (AMPKa1), PRKAA1 (gene 5562) (UniProt Q13131); assay: NVS_ENZ_hAMPKa1: NovaScreen (NVS) Enzymatic Assay for human AMP-activated Protein Kinase, alpha 1 (AMPKa1) (AID 2283130)
Summary of the method: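 Compounds were screened in duplicate at 25 uM, and those reaching ~30% inhibition were titrated up to 50 uM. The enzyme was recombinant human AMPKα1, and kinase turnover was read by fluorescence/mobility shift 1 h post-dosing as loss of signal versus DMSO.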

[7] = biological target: Caspase-1 (Homo sapiens) (UniProt P29466); assay: NVS_ENZ_hCASP1: NovaScreen (NVS) Enzymatic Assay for human Caspase 1 (CASP1) (AID 2283132)
Summary of the method: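 Compounds were first tested in duplicate at 25 uM, with follow-up concentration series up to 50 uM. The bacterially expressed enzyme was read by fluorescence at 1 h post-dosing. Signal loss versus DMSO baseline indicates reduced enzyme activity.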

[8] = biological target: human CYP2J2, CYP2J2 (gene 1573) (UniProt P51589); assay: NVS_ADME_hCYP2J2: NovaScreen (NVS) CYP450-related Enzyme Activity (ADME) Assay for human CYP2J2 (AID 2283106)
Summary of the method: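 Chemicals were first tested at 10 uM in duplicate, and hits meeting criteria such as 30% inhibition were run in singleton concentration series with a 20 uM top concentration. Enzyme activity of recombinant CYP2J2 was measured by fluorescence after 1 h, relative to acetonitrile.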

[9] = biological target: rat CYP2C13, Cyp2c13 (gene 171521) (UniProt P20814); assay: NVS_ADME_rCYP2C13: NovaScreen (NVS) CYP450-related Enzyme Activity (ADME) Assay for rat CYP2C13 (AID 2283121)
Summary of the method: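 Inhibition is read as decreased fluorescent product formation, referenced to acetonitrile vehicle. Cell-free recombinant rat Cyp2c13 reaction ran 0.75 hour; compounds first at 10 uM in duplicate, then concentration series for actives.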

[10] = test system: rat CYP3A1, gene 25642; assay: NVS_ADME_rCYP3A1: NovaScreen (NVS) CYP450-related Enzyme Activity (ADME) Assay for rat CYP3A1 (AID 2283126)
Summary of the method: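 Compounds went first at 10 uM duplicate, then to series with 20 uM maximum. Fluorescence from substrate turnover by the recombinant enzyme was measured 0.5 h post-dosing, inhibition scored against acetonitrile vehicle.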

[11] = biological target: Cytochrome P450 2C18 (Homo sapiens) (UniProt P33260); assay: NVS_ADME_hCYP2C18: NovaScreen (NVS) CYP450-related Enzyme Activity (ADME) Assay for human CYP2C18 (AID 2283103; active means hit-call score of the fitted dose curve at least 0.9, where 1 is the maximum; inactive means score below 0.9)
Summary of the method: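 Enzyme activity measured by fluorescence 0.5 h after compound addition, using recombinant CYP2C18 and a specific substrate. Actives from duplicate 10 uM screening were retested in concentration series (top 20 uM); acetonitrile served as negative baseline.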

[12] = biological target: human CYP2C8, CYP2C8 (gene 1558) (UniProt P10632); assay: NVS_ADME_hCYP2C8: NovaScreen (NVS) CYP450-related Enzyme Activity (ADME) Assay for human CYP2C8 (AID 2283104; active means hit-call score of the fitted dose curve at least 0.9, where 1 is the maximum; inactive means score below 0.9)
Summary of the method: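 Fluorescence readout of substrate turnover by recombinant CYP2C8 after 0.5 h, baseline acetonitrile. Single-concentration duplicate screen at 10 uM preceded singleton concentration series (max 20 uM) for compounds passing the inhibition threshold.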

[13] = biological target: Cytochrome P450 3A4 (Homo sapiens) (UniProt P08684); assay: NVS_ADME_hCYP3A4: NovaScreen (NVS) CYP450-related Enzyme Activity (ADME) Assay for human CYP3A4 (AID 2283110)
Summary of the method: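 Activity is derived from decreased fluorescence intensity relative to acetonitrile, measured 0.33 hour after dosing insect-cell-expressed CYP3A4 in a cell-free format. Screening used 10 uM in duplicate before concentration-response follow-up.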

[14] = biological target: rat CYP1A2, Cyp1a2 (gene 24297) (UniProt P04799); assay: NVS_ADME_rCYP1A2: NovaScreen (NVS) CYP450-related Enzyme Activity (ADME) Assay for rat CYP1A2 (AID 2283115)
Summary of the method: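 Primary testing ran in duplicate at 10 uM, with actives re-tested across concentration series. Fluorescence intensity from substrate turnover by recombinant protein, measured 1 hour post-dosing, with signal loss scored against acetonitrile vehicle.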

[15] = biological target: rat CYP2C11, Cyp2c11 (gene 29277) (UniProt P08683); assay: NVS_ADME_rCYP2C11: NovaScreen (NVS) CYP450-related Enzyme Activity (ADME) Assay for rat CYP2C11 (AID 2283118)
Summary of the method: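 Screened first at 10 uM in duplicate, hits followed by concentration-response. Recombinant rat enzyme activity monitored by fluorescence 0.33 h post-dosing, normalised to acetonitrile negative control.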

[16] = biological target: rat CYP2C12, Cyp2c12 (gene 25011) (UniProt P11510); assay: NVS_ADME_rCYP2C12: NovaScreen (NVS) CYP450-related Enzyme Activity (ADME) Assay for rat CYP2C12 (AID 2283119)
Summary of the method: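 Fluorescent-substrate turnover by recombinant rat CYP2C12, measured at 0.5 h, normalized to acetonitrile vehicle. Chemicals screened first at a single 10 uM concentration in duplicate, with concentration series for actives.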

[17] = test system: rat CYP2C6, gene 293989; assay: NVS_ADME_rCYP2C6: NovaScreen (NVS) CYP450-related Enzyme Activity (ADME) Assay for rat CYP2C6 (AID 2283120)
Summary of the method: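 Compounds first tested in duplicate at 10 uM, hits (e.g. 30% inhibition) re-run in singleton dose series to a 20 uM top concentration. Enzyme activity of recombinant rat CYP2C6 measured via fluorescent substrate turnover after 1 h; acetonitrile baseline.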

[18] = biological target: rat CYP2D1, Cyp2d1 (gene 266684) (UniProt P10633); assay: NVS_ADME_rCYP2D1: NovaScreen (NVS) CYP450-related Enzyme Activity (ADME) Assay for rat CYP2D1 (AID 2283122)
Summary of the method: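 Rat CYP2D1 enzyme activity measured by fluorescence intensity in a cell-free format, 0.75 h post-dosing, acetonitrile as negative control. Screening at 10 uM in duplicate, with actives followed in concentration series up to 20 uM.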

Measured: AC50

human CYP2J2, CYP2J2 (gene 1573), sequence (P51589 whole entry, looked up): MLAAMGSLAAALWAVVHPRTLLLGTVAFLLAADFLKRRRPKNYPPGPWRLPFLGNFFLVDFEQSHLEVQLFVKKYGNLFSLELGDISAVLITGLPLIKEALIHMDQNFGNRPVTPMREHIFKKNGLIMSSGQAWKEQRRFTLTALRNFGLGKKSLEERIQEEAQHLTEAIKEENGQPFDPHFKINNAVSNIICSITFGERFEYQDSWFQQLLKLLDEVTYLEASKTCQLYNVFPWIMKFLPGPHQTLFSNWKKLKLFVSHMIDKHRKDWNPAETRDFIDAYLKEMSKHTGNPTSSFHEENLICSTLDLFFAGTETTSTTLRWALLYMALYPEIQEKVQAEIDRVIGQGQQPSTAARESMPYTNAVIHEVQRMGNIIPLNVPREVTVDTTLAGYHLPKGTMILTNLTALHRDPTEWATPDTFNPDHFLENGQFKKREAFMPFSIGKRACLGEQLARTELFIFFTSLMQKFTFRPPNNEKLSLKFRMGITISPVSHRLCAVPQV
rat CYP2C13, Cyp2c13 (gene 171521), sequence (P20814 whole entry, looked up): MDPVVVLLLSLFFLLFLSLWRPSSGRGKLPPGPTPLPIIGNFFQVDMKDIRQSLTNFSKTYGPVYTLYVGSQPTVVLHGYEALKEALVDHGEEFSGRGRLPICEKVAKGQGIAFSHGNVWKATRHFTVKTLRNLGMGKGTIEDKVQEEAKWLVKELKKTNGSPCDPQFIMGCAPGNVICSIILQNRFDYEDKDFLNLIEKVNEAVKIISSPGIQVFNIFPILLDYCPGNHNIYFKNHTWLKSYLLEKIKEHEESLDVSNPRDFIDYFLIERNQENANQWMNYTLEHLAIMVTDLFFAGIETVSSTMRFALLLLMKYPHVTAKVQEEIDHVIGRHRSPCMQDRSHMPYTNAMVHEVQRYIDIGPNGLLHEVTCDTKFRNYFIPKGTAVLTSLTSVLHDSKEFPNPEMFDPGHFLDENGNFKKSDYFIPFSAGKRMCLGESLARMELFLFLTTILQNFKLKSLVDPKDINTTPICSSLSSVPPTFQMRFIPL
Cytochrome P450 2C18 (Homo sapiens), sequence (P33260 whole entry, looked up): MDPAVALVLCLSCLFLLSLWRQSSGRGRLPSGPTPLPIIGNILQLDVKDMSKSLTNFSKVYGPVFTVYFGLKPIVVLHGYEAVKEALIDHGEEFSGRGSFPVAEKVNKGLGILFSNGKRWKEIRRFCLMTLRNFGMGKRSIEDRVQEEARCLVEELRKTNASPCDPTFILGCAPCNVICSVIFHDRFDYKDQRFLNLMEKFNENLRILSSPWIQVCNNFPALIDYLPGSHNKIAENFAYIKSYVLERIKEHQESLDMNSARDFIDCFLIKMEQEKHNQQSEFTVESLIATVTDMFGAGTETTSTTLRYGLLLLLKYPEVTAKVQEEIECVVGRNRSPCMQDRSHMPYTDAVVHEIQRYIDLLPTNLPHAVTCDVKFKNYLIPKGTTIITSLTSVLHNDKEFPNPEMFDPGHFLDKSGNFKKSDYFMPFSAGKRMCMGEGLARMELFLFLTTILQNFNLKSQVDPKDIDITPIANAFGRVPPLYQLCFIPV
human CYP2D6, CYP2D6 (gene 1565), sequence (P10635 whole entry, looked up): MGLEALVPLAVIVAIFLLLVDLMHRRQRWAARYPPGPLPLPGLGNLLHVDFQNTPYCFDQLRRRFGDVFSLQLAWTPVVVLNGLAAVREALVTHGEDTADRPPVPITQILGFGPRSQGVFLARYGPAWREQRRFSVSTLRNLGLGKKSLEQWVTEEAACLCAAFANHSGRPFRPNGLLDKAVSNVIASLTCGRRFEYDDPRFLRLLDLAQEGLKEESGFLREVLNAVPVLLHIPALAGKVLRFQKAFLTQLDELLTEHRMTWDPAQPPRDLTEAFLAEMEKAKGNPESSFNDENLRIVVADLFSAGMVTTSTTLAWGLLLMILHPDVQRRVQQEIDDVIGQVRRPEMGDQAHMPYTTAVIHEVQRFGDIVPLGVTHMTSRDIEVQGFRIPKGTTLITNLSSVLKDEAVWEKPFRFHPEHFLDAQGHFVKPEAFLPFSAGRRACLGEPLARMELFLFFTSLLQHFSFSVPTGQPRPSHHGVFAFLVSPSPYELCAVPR
rat CYP2A2, Cyp2a2 (gene 24895), sequence (P15149 whole entry, looked up): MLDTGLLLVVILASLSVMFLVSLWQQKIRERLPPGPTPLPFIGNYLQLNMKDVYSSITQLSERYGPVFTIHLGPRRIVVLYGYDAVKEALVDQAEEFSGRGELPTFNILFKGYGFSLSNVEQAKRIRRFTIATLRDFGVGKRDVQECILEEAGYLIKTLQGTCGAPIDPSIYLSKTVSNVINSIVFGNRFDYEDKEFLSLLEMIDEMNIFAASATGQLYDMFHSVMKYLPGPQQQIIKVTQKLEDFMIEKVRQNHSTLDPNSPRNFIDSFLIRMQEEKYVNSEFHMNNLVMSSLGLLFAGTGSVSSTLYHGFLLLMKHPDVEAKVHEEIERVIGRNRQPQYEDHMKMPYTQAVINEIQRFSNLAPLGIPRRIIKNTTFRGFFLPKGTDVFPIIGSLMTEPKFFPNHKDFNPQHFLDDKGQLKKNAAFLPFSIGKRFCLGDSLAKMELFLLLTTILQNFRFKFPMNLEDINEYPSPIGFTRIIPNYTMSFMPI
human AMP-activated Protein Kinase, alpha 1 (AMPKa1), PRKAA1 (gene 5562), sequence (Q13131 whole entry, looked up): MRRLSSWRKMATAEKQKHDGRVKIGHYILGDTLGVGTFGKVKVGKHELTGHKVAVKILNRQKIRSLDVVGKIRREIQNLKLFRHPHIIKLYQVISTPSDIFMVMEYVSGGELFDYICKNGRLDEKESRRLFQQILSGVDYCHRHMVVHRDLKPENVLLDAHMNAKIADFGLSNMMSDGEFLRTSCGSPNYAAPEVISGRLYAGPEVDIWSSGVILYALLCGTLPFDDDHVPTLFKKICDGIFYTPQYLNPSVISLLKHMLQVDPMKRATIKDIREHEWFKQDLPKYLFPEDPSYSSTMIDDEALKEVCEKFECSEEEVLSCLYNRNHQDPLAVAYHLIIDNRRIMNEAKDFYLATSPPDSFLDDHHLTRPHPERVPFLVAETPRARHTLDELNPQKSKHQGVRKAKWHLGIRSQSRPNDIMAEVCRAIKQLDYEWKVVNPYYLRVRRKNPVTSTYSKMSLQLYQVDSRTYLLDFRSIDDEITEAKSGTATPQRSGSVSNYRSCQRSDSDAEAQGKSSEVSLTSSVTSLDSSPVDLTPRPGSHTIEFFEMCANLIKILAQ
Caspase-1 (Homo sapiens), sequence (P29466 whole entry, looked up): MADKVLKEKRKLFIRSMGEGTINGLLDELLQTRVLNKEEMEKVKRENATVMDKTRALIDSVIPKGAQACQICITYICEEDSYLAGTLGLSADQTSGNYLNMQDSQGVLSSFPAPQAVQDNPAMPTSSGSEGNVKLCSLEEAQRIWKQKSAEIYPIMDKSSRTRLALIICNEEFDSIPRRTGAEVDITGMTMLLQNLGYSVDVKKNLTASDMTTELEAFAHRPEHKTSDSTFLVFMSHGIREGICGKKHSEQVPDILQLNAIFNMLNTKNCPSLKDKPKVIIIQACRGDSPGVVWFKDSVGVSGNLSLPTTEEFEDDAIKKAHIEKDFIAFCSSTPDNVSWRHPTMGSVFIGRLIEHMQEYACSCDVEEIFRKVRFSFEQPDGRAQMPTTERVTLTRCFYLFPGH
rat CYP2C12, Cyp2c12 (gene 25011), sequence (P11510 whole entry, looked up): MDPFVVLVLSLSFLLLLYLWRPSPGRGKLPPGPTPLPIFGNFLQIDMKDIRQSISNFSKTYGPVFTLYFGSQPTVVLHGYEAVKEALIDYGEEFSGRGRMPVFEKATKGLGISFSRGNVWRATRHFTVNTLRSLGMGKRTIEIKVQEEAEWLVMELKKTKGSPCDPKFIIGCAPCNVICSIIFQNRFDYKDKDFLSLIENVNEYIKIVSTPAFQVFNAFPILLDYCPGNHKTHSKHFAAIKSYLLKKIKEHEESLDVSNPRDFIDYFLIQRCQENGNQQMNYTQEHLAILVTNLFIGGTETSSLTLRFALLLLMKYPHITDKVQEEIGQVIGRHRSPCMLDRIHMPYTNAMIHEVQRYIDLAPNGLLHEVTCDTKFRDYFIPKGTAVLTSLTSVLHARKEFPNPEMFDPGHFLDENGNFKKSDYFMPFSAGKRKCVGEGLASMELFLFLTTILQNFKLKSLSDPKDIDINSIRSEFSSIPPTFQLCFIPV
rat CYP2D1, Cyp2d1 (gene 266684), sequence (P10633 whole entry, looked up): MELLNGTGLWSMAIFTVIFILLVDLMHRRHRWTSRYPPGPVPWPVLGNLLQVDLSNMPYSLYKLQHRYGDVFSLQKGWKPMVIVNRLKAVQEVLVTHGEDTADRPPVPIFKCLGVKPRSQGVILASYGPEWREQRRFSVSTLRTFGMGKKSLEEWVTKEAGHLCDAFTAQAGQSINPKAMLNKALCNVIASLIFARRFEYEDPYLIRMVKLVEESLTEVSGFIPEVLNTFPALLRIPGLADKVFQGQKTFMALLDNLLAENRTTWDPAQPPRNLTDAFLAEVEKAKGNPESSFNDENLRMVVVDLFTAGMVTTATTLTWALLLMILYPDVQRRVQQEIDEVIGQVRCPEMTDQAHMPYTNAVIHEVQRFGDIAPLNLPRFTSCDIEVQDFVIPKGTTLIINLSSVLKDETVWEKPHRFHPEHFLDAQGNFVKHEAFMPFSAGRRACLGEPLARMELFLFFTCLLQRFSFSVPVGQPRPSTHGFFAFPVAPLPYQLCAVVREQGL
rat CYP2C11, Cyp2c11 (gene 29277), sequence (P08683 whole entry, looked up): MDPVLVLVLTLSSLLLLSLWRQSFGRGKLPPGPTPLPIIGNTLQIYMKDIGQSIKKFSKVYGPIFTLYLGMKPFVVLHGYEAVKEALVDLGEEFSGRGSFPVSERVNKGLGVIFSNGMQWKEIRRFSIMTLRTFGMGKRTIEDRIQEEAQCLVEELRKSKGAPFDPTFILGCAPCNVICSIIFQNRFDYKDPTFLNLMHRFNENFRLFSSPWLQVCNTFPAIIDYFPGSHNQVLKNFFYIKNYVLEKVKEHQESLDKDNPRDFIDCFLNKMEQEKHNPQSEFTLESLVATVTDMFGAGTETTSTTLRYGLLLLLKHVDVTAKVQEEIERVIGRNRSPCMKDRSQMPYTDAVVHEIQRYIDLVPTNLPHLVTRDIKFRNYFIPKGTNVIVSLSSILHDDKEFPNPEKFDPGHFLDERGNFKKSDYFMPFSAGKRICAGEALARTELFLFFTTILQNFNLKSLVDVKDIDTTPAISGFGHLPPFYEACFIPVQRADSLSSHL

Nc1c(Cl)cc([N+](=O)[O-])cc1Cl
inactive: [1] | [2] | [4]
active: [3] 113 nM

CN(C)[C@@H]1C(=O)C(C(N)=O)=C(O)[C@@]2(O)C(=O)C3=C(O)c4c(O)cccc4[C@@](C)(O)[C@H]3[C@H](O)[C@@H]12
active: [5] 10.5 nM | [6] 2400 nM | [7] 11600 nM
inactive: [1]

CSc1nc(NC(C)C)nc(NC(C)C)n1
inactive: [8] | [7]
active: [2] 13400 nM | [9] 7910 nM | [10] 5920 nM

CC[C@H](C)[C@H]1O[C@]2(C=C[C@@H]1C)C[C@@H]1C[C@@H](C/C=C(\C)[C@@H](O[C@H]3C[C@H](OC)[C@@H](O[C@H]4C[C@H](OC)[C@@H](NC)[C@H](C)O4)[C@H](C)O3)[C@@H](C)/C=C/C=C3\CO[C@@H]4[C@H](O)C(C)=C[C@@H](C(=O)O1)[C@]34O)O2
active: [11] 5390 nM | [2] 10000 nM | [3] 1650 nM | [9] 6310 nM | [10] 7040 nM | [6] 14600 nM

CCCOCC(=Nc1ccc(Cl)cc1C(F)(F)F)n1ccnc1
inactive: [14]
active: [11] 4780 nM | [12] 3770 nM | [8] 101 nM | [1] 6700 nM | [13] 522 nM | [2] 160 nM | [3] 29.4 nM | [4] 279 nM | [15] 798 nM | [16] 2460 nM | [17] 976 nM | [9] 966 nM | [18] 6880 nM | [10] 2800 nM

CCOP(=S)(OCC)Oc1ccc([N+](=O)[O-])cc1
inactive: [1]
active: [11] 1950 nM | [8] 609 nM | [2] 210 nM | [4] 559 nM | [15] 2930 nM | [16] 6180 nM | [17] 108 nM | [9] 10000 nM | [18] 10000 nM | [10] 6900 nM
